# Results from PubChem BioAssay (Tox21).
# Values joined by “and” are separate entries in the source; they are usually repeats but may differ in a detail not shown here. Equal values may be shown once. Inconclusive results are not listed. A call without a number means that no potency is given here. Active and inactive are the calls of the source. Calls come from the whole dose curve; as a rule, active = well fitted inhibition curve with a large enough effect in the repeat runs; inconclusive = weak or mixed curves; inactive = flat fitted curve, though single readings scatter.
# Target: Luciferin 4-monooxygenase (Photinus pyralis) (UniProt P08659)
# Assay: qHTS assay to identify small molecule inhibitors of firefly luciferase (AID 1224835); note: nearly all actives have a fitted effect of over 25% in size
# Conditions: purified P. pyralis luciferase, luminescence inhibition; series mostly up to 115 µM
# Text: U.S. Tox21 Program National Center for Advancing Translational Sciences [NCATS] NIH Chemical Genomics Center [NCGC] U.S. Environmental Protection Agency [EPA] National Institutes of Environmental Health Sciences [NIEHS] National Toxicology Program [NTP] U.S. Food and Drug Administration [FDA] Tox21 Assay Overview: Firefly (Photinus pyralis) luciferase is one of the most commonly used transcriptional reporters. Firefly luciferase reporter-gene assays are generally considered one of the most sensitive assay types (Wood, 1995; Wood, 1998). However, it was initially observed, in 1991, by Thompson et al., that compounds that resemble the substrates of firefly luciferase (FLuc) can act as competitive inhibitors of the enzyme, and that these compounds, upon interaction with luciferase in the cell, can actually stabilize the protein and increase its half-life. Previous profiling work by other groups to determine the prevalence of compounds that affect FLuc enzymatic activity (PubChem AID 411) identified that ~3% of the MLSMR library (then at ~72K) inhibited FLuc. […] Thus the Tox21 10K library is profiled for activity against FLuc using a biochemical assay of purified FLuc and KM concentrations of FLuc substrates (D-luciferin and ATP).
# These assay plates were then treated with 23nL of compound or DMSO using a Kalypsys pin tool, which allows for delivery of a 6-point interplate titration of each compound to the assay plate (quantitative HTS.) 1 uL of firefly luciferase mix (containing 50 mM Tris acetate, pH 7.6, 0.04 uM P. pyralis luciferase, 0.01% Tween, 0.05% BSA and dH2O) was then delivered by FRD to each well. Luciferase activity was then measured using a ViewLux CCD imager.
# Sequence of Luciferin 4-monooxygenase (Photinus pyralis) (P08659 whole entry, looked up): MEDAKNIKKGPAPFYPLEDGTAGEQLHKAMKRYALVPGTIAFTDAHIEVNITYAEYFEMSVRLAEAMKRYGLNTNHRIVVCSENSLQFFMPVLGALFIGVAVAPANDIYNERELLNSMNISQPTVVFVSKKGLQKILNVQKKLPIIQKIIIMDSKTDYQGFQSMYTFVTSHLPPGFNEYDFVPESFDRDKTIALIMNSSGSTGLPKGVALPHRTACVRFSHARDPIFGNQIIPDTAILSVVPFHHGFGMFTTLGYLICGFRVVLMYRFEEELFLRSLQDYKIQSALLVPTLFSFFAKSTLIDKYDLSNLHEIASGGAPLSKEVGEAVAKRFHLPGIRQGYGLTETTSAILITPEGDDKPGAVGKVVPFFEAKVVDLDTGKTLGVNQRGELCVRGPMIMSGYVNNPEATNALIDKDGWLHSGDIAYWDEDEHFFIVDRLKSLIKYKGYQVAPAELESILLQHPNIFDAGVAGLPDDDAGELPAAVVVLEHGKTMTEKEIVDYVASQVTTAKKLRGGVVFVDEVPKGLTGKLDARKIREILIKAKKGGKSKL
row,SMILES,Potency
1,CCCCCCCC(=O)[O-].CCCCCCCC(=O)[O-].[Zn+2],34.7 µM (active)
2,Cc1onc(-c2ccccc2Cl)c1C(=O)N[C@@H]1C(=O)N2[C@@H]1SC(C)(C)[C@@H]2C(=O)O,inactive
3,Cc1ccc(O)c(C(C)(C)C)c1,inactive
4,CCCCCCCCCCCCCCCC[N+](C)(C)CCN(Cc1ccc(OC)cc1)c1ncccn1,inactive
5,Nc1ccc2cc(S(=O)(=O)O)cc(O)c2c1N=Nc1ccccc1C(F)(F)F,63.3 µM (active)
6,Cc1cc2c(cc1C(F)(F)F)N(C(=O)Nc1ccc(Oc3cccnc3C)nc1)CC2,inactive
7,CN(C/C=C/C#CC(C)(C)C)Cc1cccc2ccccc12,inactive
8,CCCCN1C(=O)[C@@H]([C@H](O)C2CCCCC2)NC(=O)C12CCN(Cc1ccc(Oc3ccc(C(=O)O)cc3)cc1)CC2,inactive
9,CC[C@@]1(O)C(=O)OCc2c1cc1n(c2=O)Cc2c-1nc1ccccc1c2/C=N/OC(C)(C)C,inactive
10,CC(C)n1nc(-c2cc3cc(O)ccc3[nH]2)c2c(N)ncnc21,inactive
11,Oc1c(Cl)cc(Cl)c2cccnc12,inactive
12,CCCCN1CCCC[C@H]1C(=O)Nc1c(C)cccc1C,inactive
13,C/C=C1/C(=O)C[C@H]2[C@@H]3CCC4=CC(=O)CC[C@]4(C)[C@H]3CC[C@]12C,inactive
14,Cc1ccc(-n2nc(C(C)(C)C)cc2NC(=O)Nc2ccc(OCCN3CCOCC3)c3ccccc23)cc1,inactive
15,CCCC(C)c1ccccc1O (stereo not given),inactive
16,Oc1ccc(Cl)cc1Sc1cc(Cl)ccc1O,inactive
17,O=c1cc(-c2ccc(O)cc2)oc2cc(O)cc(O)c12,10.2 µM (active) and 7.96 µM (active)
18,Cc1[nH]nc2c1N=C(c1ccccc1Cl)c1cc([N+](=O)[O-])ccc1N2,63.3 µM (active)
19,CCCCCOc1ccccc1/C(=C\SC)n1ccnc1,inactive
20,CN(C)C(=O)C1(N2CCCCC2)CCN(CC[C@@]2(c3ccc(Cl)c(Cl)c3)CN(C(=O)c3ccccc3)CCO2)CC1,inactive

row,SMILES,Potency
1,CCCC1O[C@@H]2C[C@H]3[C@@H]4CCC5=CC(=O)C=C[C@]5(C)[C@H]4[C@@H](O)C[C@]3(C)[C@]2(C(=O)CO)O1 (stereo not given in full),inactive
2,CC/C(=C(\c1ccc(O)cc1)c1ccc(OCCN(C)C)cc1)c1ccccc1,inactive
3,N=C1C=CC(=C(c2ccc(N)cc2)c2ccc(N)cc2)C=C1,20 µM (active)
4,O=C(O)c1ccc(Cl)c(Cl)c1,inactive
5,Cc1oc(-c2ccccc2)nc1CCC(=O)c1ccc(CC2SC(=O)NC2=O)cc1 (stereo not given),inactive
6,CCCCCCCC[P+](CCCCCCCC)(CCCCCCCC)CCCCCCCC,62.9 µM (active)
7,CC(C)(C)C(=O)OCOC(=O)[C@@H]1N2C(=O)[C@@H](NC(=O)[C@H](N)c3ccccc3)[C@H]2SC1(C)C,inactive
8,O=C(NO)C1(NS(=O)(=O)c2ccc(Oc3ccc(F)cc3)cc2)CCOCC1,inactive
9,Nc1c(Cl)cc(Cl)cc1Cl,inactive
10,CCc1cc(Cc2cc(CC)cc(C(C)(C)C)c2O)c(O)c(C(C)(C)C)c1,inactive
11,O=C1CCCc2c1cc1ccc3cccc4ccc2c1c34,11.4 µM (active)
12,N=C1N=C(N)c2ccccc21,inactive
13,N/C(=N\N=C\c1ccc(Cl)cc1)N/N=C/c1ccc(Cl)cc1,9.77 µM (active)
14,CCCCCCCC/C=C/CCCCCCCC1=NCCN1CCO,inactive
15,CSc1ccc2c(c1)C(N1CCN(C)CC1)Cc1ccccc1S2 (stereo not given),inactive
16,COC(=O)C1=C(C)NC(C)=C(C(=O)OCC(C)C)C1c1ccccc1[N+](=O)[O-] (stereo not given),inactive
17,Cc1cc(O)c2ccccc2c1O,inactive
18,C=C(C)C(=O)OCC(O)COc1ccc(C(C)(C)c2ccc(OCC(O)COC(=O)C(=C)C)cc2)cc1 (stereo not given),inactive
19,CC(C)C(C)(C)C(C)(C)C(C)(C)S,inactive
20,CCOC(=O)O[C@H](C)OC(=O)c1ccc2c(c1)cc(C(=O)NC1CCN(C(C)C)CC1)n2Cc1cc(-c2ccc(Cl)s2)on1,inactive
